# The full list was thinned out, with hits kept by preference.
# ST2 IL33 inh: IL1RL1 inhibition | AlphaLISA ST2-Fc/biotin-IL-33 interaction, 1 h | Q01638 | inhibition, % for hits at 17 µM | 78,000 compounds, 2.3% hits; in the data active means inhibition above about 30%
# Target sequence (Q01638 whole entry, looked up): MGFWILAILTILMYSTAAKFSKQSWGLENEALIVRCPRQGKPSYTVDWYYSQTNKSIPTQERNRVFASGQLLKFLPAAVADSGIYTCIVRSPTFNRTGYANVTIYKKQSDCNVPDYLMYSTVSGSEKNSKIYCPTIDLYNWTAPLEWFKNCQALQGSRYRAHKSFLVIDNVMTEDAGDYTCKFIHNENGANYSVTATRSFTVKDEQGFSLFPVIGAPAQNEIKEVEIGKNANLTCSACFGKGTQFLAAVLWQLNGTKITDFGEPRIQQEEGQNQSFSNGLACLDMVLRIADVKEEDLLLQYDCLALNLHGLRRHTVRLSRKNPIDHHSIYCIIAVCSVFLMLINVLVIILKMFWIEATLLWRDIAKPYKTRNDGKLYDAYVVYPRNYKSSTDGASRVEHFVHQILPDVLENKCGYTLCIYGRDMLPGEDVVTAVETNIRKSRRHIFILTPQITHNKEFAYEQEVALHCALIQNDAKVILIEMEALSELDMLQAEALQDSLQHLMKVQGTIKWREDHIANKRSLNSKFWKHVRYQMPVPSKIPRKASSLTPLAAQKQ
# A number is an active result; . = inactive; ! = not confirmed by another sample.
SMILES,ST2 IL33 inh
CN1CCN(Cc2c(O)ccc3c(=O)c(-c4cccc(Cl)c4)c(C(F)(F)F)oc23)CC1,.
N#C/C(=C\Nc1ccc(S(N)(=O)=O)cc1)c1nc(-c2ccccc2)cs1,.
COC(=O)C12Oc3cc4c(c(O)c3C(O)=C1C(=O)CCC2O)C1C=CC2(C4)C(=O)c3cc(C)cc(O)c3C(O)=C2C1=O (stereo not drawn),.
Cc1ccc(-n2c(SCC(=O)N3CCCCC3)nc3c(c2=O)SCC3)cc1,.
O=S(=O)(c1cccc2nsnc12)N1CCN(C23CC4CC(CC(C4)C2)C3)CC1,.
Cc1cc(Nc2ccccc2)nc(Nc2ccc(NC(=O)c3cccc(Br)c3)cc2)n1,.
O=C(C1CC1)N1CCc2cc(S(=O)(=O)NCc3ccccc3Cl)ccc21,.
O=C(Nc1ccc(Br)cc1)c1cc(C2CC2)on1,.
O=C1/C(=C/c2ccccc2)CC/C1=C\c1ccccc1,33.0%
O=C(Nc1cccc(-c2ccco2)c1)C1CCN(Cc2cccn2-c2ccccn2)CC1,32%
CC(O)=Cc1nc2ccccc2nc1C=C(C)O,38.0%
Cc1ccc(-n2c(SCC(=O)N3CCCC3)nc3c(c2=O)SCC3)cc1,.
O=C(c1ccco1)N1CCN(Cc2cccn2-c2ncccn2)CC1,.
CC1(C)Cc2nc3sc4c(=O)[nH]cnc4c3cc2CS1,80%
COc1ccc(CCC(=O)Nc2ccc(N(C)C)cc2)cc1,46%
COc1ccc(-c2noc([C@@H]3C[C@H](NS(=O)(=O)c4ccc(C)cc4)CN3C)n2)cc1,.
COc1ccc(N2C(=O)CSC2c2ccc(Br)cc2)cc1Cl (stereo not drawn),.
CCN(CC)C1CCN(c2ncnc3c2CCN(C(=O)C2CC2)C3)C1 (stereo not drawn),.
Nc1ncnc2c1ncn2CCOc1ccccc1,.
CC(C)c1csc(C(=O)NCC2CCCN(S(C)(=O)=O)C2)n1 (stereo not drawn),.
Cc1ccc(N2C(=O)CC(Sc3nc4ccccc4o3)C2=O)cc1 (stereo not drawn),.
COc1cc(C(=O)Nc2sc3c(c2C(N)=O)CC(C)CC3)cc(OC)c1OC (stereo not drawn),.
O=[N+]([O-])c1ccc(N2CCN(S(=O)(=O)c3ccccc3)CC2)cc1NCC1CCCO1 (stereo not drawn),.
Oc1ccccc1C1=Nc2ccccc2N=C(c2cccc(F)c2)C1,30%
Cc1ccc(F)cc1NC(=O)CNc1nc(-c2cccnc2)nc2c1CNC2,.
SMILES,ST2 IL33 inh
N#Cc1c(N)n(-c2ccc(Br)cc2)c2nc3ccccc3nc12,.
O=c1c2cnn(-c3ccc(Cl)cc3)c2ncn1Cc1ccccn1,.
Cc1cccn2c(CNC(C)CCn3cccn3)cnc12 (stereo not drawn),.
O=C(NCc1ccccc1)c1ccccc1-c1nc2ccccc2[nH]1,.
COCC(=O)N[C@H]1CCN2C(=O)c3cc(-c4cccc(C)c4C)ccc3NC(=O)[C@@H]2C1,.
Cc1nc2c(ccc3nc(NC(=O)c4ccc(C)c(C)c4)sc32)s1,41.0%
CCCOc1ccc(C(=O)Nc2ccc(N3CCCC3)cc2)cc1,.
O=C(Cc1ccccc1)Nc1ccc(S(=O)(=O)N2CCCC2)cc1,.
CC1(C)CC(=O)C2=C(C1)Nc1nc(SCc3ccccc3Cl)nn1C2c1ccncc1 (stereo not drawn),42%!
CC(COc1ccccc1)NCc1n[nH]c2c1CCCCC2 (stereo not drawn),.
N[C@@H]1CC[C@@H](NS(=O)(=O)N2CCOCC2)C1,.
Cc1cc2ccccc2n1CCNS(C)(=O)=O,.
CCNC(=O)N1CCc2onc(C(c3ccccc3)c3ccccc3)c2C1,.
Cc1ccc(-c2ccc(/C=C3/NC(=O)NC3=O)o2)cc1[N+](=O)[O-],41%
CC(C)=CCc1c2c(cc3ccc(=O)oc13)CC(C(C)(C)O)O2 (stereo not drawn),.
O=C1Nc2ccccc2C(O)(C(=O)NCc2cccs2)N1c1ccc(Cl)c(Cl)c1 (stereo not drawn),.
CC(C)NC(=O)N1CCC[C@@H](O)[C@H](NC(=O)c2ccc(OCc3ccccc3)cc2)C1,.
c1ccc2c(c1)Nc1ccc3ccccc3c1S2,39%
COc1cc(C2OCC3C(c4cc(OC)c(O[C@@H]5O[C@H](CO[C@@H]6O[C@H](CO)[C@@H](O)[C@H](O)[C@H]6O)[C@@H](O)[C@H](O)[C@H]5O)c(OC)c4)OCC23)cc(OC)c1O[C@@H]1O[C@H](CO)[C@@H](O)[C@H](O)[C@H]1O (stereo partly drawn),.
C=CCOc1ccc(C=Nc2ccc(S(=O)(=O)Nc3ccccn3)cc2)cc1OCC,.
NC(=O)CCn1cc(CN2CCC3(CCOCC3)CC2)c2ccccc21,.
CCCCn1c(C)nc2c(sc3nc4c(cc32)COC(C)(C)C4)c1=O,.
O=S(=O)(c1ccccc1)c1nc(-c2ccco2)oc1SCc1ccccc1F,.
COc1ccc(-c2nc(CN3CCC(F)(F)CC3)c(C)o2)c2ccccc12,.
COc1ccccc1-c1nccn1CC1(c2ccccc2)CCOCC1,.
SMILES,ST2 IL33 inh
N#Cc1cc2c(=O)n3ccccc3nc2n(Cc2ccccc2)c1=N,.
Cc1[nH]n(-c2ccccc2)c(=O)c1C=Nc1cc([N+](=O)[O-])cc([N+](=O)[O-])c1,.
COc1ccc(Br)cc1/C=C1N=C(/C=C/c2ccccc2OC)OC\1=O,.
COc1ccccc1/C=C1/SC(=Nc2ccccc2Cl)NC1=O,33%
COCC(=O)NC(C)c1nc2ccccc2n1C (stereo not drawn),.
O=C(Cc1ccccc1)Nc1ccc(N2CCCC2)cc1,59%
CS(=O)(=O)NCC(=O)NC1CC(=O)N(CCc2ccc(F)cc2)C1 (stereo not drawn),.
CCOc1ccc2c(=O)c(-c3nc4ccccc4s3)coc2c1,30%
N#CCn1c(-c2ccccc2F)nc2ccccc2c1=O,.
COc1cc([N+](=O)[O-])cc(C=Nc2ccc(-c3nc4c(C)cccc4o3)cc2)c1O,.
O=C1C(NC2CCCCC2)=C(N2CCOCC2)C(=O)c2ccccc21,73%
CC(C)(C)NC(=O)CSc1nnnn1-c1ccccc1Cl,.
Cc1ccc2c(c1)C(C)(c1ccccc1)CC(C)(C)N2C(=O)CSc1nncn1C (stereo not drawn),.
Cc1cc(Nc2ccccc2)nc(Nc2ccc(NC(=O)C3CCCCC3)cc2)n1,.
CC(=O)c1ccc(C(=O)Nc2ccc(N3CCOCC3)cc2)cc1,.
COc1ccc(CN(C)C(=O)c2ccc3cccc(F)c3n2)cc1O,.
CC(=O)Nc1ccc(NC(=O)c2cc(I)ccc2Cl)cc1,.
C=CCOc1ccc(/C=C2\SC(=O)N(CC(=O)N3CCOCC3)C2=O)cc1OC,40.0%
Cc1cccc2[nH]c(CN(C)C(=O)c3cc(COc4ccccc4)[nH]n3)nc12,.
Cc1ccc(Nc2cc(C)nc(Nc3ccc(NC(=O)C(C)(C)C)cc3)n2)cc1,33%
COc1cc([N+](=O)[O-])ccc1NC(=O)C(c1ccccc1)c1ccccc1,.
Cc1cn(-c2ccccc2)[nH]c1=O,.
CCn1cnc(NC(=O)N(C)Cc2ccc(OC)cc2)n1,.
Cc1c(NC(=O)c2ccccc2)cccc1[N+](=O)[O-],.
COc1ccc(/C=C2\SC(N3CCCC3)=NC2=O)cc1OC,.
Cc1c(NC(=O)N(c2ccccc2)c2ccccc2)c(=O)n(-c2ccccc2)n1C,.
COc1cccc(NC(=O)/C(C#N)=C\c2cn(Cc3ccc(F)cc3)c3ccccc23)c1,.
NC1=NN=C(c2ccccc2)CS1,.

# Screens: PubChem, Paczesny and Yang Labs, IUPUI and University of Michigan
